In PubChem BioAssay AID1159580 (chemical genetic matrix, 2015):
Where “and” joins values, the source holds several entries; their conditions need not be identical. Equal values may be shown once. Screen size: about 5,500 compounds; about 2,000 (36%) were called active. Inconclusive results (about 18%) are left out. Rule as the data show it: active = normalized growth mostly below about 0.91 (no sharp cut-off); inconclusive = no clear call, values can overlap the other calls; inactive = mostly above about 0.92. This is one part of the list.

Assay: chemical genetic growth profiling, strain panel (AID 1159580);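 also: tested at 20 µM; growth read once vehicle control cultures reached saturation at 30 °C; 1 = growth at the plate median or of vehicle wells; lower values mean less growth of the strain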
Conditions: growth OD

Measured: normalized growth

O=C(O)C(O)C(O)C(O)C(O)C(=O)O (stereo unspecified)
inactive: S. cerevisiae deletion strains, locus YBR021W, strain FUR4, stronger effect = lower value 0.99 | S. cerevisiae deletion strains, locus YBR229C, strain ROT2, stronger effect = lower value 0.998 | S. cerevisiae deletion strains, locus YCL029C, strain bik1, stronger effect = lower value 0.982 | S. cerevisiae deletion strains, locus YDL035C, strain GPR1, stronger effect = lower value 1.04 | S. cerevisiae deletion strains, locus YDL074C, strain BRE1, stronger effect = lower value 1.04 | S. cerevisiae deletion strains, locus YDL101C, strain DUN1, stronger effect = lower value 0.988 | S. cerevisiae deletion strains, locus YDL185W, strain tfp1, stronger effect = lower value 1 | S. cerevisiae deletion strains, locus YDL192W, strain arf1, stronger effect = lower value 0.993 | S. cerevisiae deletion strains, locus YDR101C, strain arx1, stronger effect = lower value 0.983 | S. cerevisiae deletion strains, locus YDR150W, strain NUM1, stronger effect = lower value 1.02 | S. cerevisiae deletion strains, locus YDR162C, strain NBP2, stronger effect = lower value 1.01 | S. cerevisiae deletion strains, locus YDR318W, strain mcm21, stronger effect = lower value 1 | S. cerevisiae deletion strains, locus YDR388W, stronger effect = lower value 0.993 | S. cerevisiae deletion strains, locus YDR502C, strain sam2, stronger effect = lower value 0.991 | S. cerevisiae deletion strains, locus YEL061C, strain CIN8, stronger effect = lower value 1.06 | S. cerevisiae deletion strains, locus YER110C, stronger effect = lower value 0.982 | S. cerevisiae deletion strains, locus YER155C, strain BEM2, stronger effect = lower value 0.994 | S. cerevisiae deletion strains, locus YER167W, strain BCK2, stronger effect = lower value 1 | S. cerevisiae deletion strains, locus YGL078C, strain dbp3, stronger effect = lower value 0.994 | S. cerevisiae deletion strains, locus YGL086W, strain mad1, stronger effect = lower value 0.966 | S. cerevisiae deletion strains, locus YGL248W, strain PDE1, stronger effect = lower value 0.997 | S. cerevisiae deletion strains, locus YGR078C, strain PAC10, stronger effect = lower value 0.997 | S. cerevisiae deletion strains, locus YGR135W, strain pre9, stronger effect = lower value 0.991 | S. cerevisiae deletion strains, locus YGR229C, strain SMI1, stronger effect = lower value 1.03 | S. cerevisiae deletion strains, locus YGR252W, strain gcn5, stronger effect = lower value 1.04 | S. cerevisiae deletion strains, locus YHR030C, strain SLT2, stronger effect = lower value 1 and 0.993 | S. cerevisiae deletion strains, locus YHR079C, strain IRE1 (second series), stronger effect = lower value 0.99 | S. cerevisiae deletion strains, locus YHR079C, strain IRE1, stronger effect = lower value 1 | S. cerevisiae deletion strains, locus YHR094C, strain hxt1, stronger effect = lower value 0.989 | S. cerevisiae deletion strains, locus YHR129C, strain ARP1, stronger effect = lower value 1.01 | S. cerevisiae deletion strains, locus YHR200W, strain rpn10, stronger effect = lower value 0.983 | S. cerevisiae deletion strains, locus YIL066C, strain RNR3, stronger effect = lower value 0.985 | S. cerevisiae deletion strains, locus YIL073C, strain SPO22, stronger effect = lower value 1.01 | S. cerevisiae deletion strains, locus YIL125W, strain kgd1, stronger effect = lower value 0.984 | S. cerevisiae deletion strains, locus YIR030C, strain dcg1, stronger effect = lower value 0.986 | S. cerevisiae deletion strains, locus YJL095W, strain BCK1, stronger effect = lower value 1.02 and 0.995 | S. cerevisiae deletion strains, locus YJL134W, strain LCB3, stronger effect = lower value 1 | S. cerevisiae deletion strains, locus YJL168C, strain set2, stronger effect = lower value 0.988 | S. cerevisiae deletion strains, locus YJL187C, strain SWE1 (second series), stronger effect = lower value 0.996 | S. cerevisiae deletion strains, locus YJR043C, strain POL32, stronger effect = lower value 1.01 | S. cerevisiae deletion strains, locus YJR066W, strain TOR1, stronger effect = lower value 0.942 | S. cerevisiae deletion strains, locus YKL009W, strain mrt4, stronger effect = lower value 0.966 | S. cerevisiae deletion strains, locus YKL068W, stronger effect = lower value 0.998 | S. cerevisiae deletion strains, locus YKL085W, strain MDH1 (second series), stronger effect = lower value 0.983 | S. cerevisiae deletion strains, locus YKL085W, strain MDH1, stronger effect = lower value 0.983 | S. cerevisiae deletion strains, locus YKL190W, strain CNB1, stronger effect = lower value 1.03 | S. cerevisiae deletion strains, locus YKR001C, strain vps1, stronger effect = lower value 0.985 | S. cerevisiae deletion strains, locus YLR039C, strain RIC1, stronger effect = lower value 1.07 | S. cerevisiae deletion strains, locus YLR058C, strain SHM2, stronger effect = lower value 1 | S. cerevisiae deletion strains, locus YLR102C, strain apc9, stronger effect = lower value 0.99 | S. cerevisiae deletion strains, locus YLR113W, strain HOG1, stronger effect = lower value 0.995 | S. cerevisiae deletion strains, locus YLR262C, strain YPT6, stronger effect = lower value 1.14 | S. cerevisiae deletion strains, locus YLR268W, strain sec22, stronger effect = lower value 0.972 | S. cerevisiae deletion strains, locus YLR330W, strain CHS5, stronger effect = lower value 0.992 | S. cerevisiae deletion strains, locus YLR342W, strain FKS1 (second series), stronger effect = lower value 1 | S. cerevisiae deletion strains, locus YLR371W, strain rom2, stronger effect = lower value 0.977 | S. cerevisiae deletion strains, locus YLR418C, strain cdc73, stronger effect = lower value 0.993 | S. cerevisiae deletion strains, locus YML016C, strain PPZ1, stronger effect = lower value 0.982 | S. cerevisiae deletion strains, locus YML032C, strain rad52, stronger effect = lower value 1.02 | S. cerevisiae deletion strains, locus YML124C, strain tub3, stronger effect = lower value 0.985 | S. cerevisiae deletion strains, locus YMR078C, strain ctf18, stronger effect = lower value 0.983 | S. cerevisiae deletion strains, locus YMR223W, strain ubp8, stronger effect = lower value 1.01 | S. cerevisiae deletion strains, locus YMR263W, strain SAP30, stronger effect = lower value 1 | S. cerevisiae deletion strains, locus YMR307W, strain GAS1, stronger effect = lower value 1.1 | S. cerevisiae deletion strains, locus YNL067W, strain RPL9B, stronger effect = lower value 1 | S. cerevisiae deletion strains, locus YNL183C, strain NPR1, stronger effect = lower value 0.909 | S. cerevisiae deletion strains, locus YNL233W, strain BNI4, stronger effect = lower value 1 | S. cerevisiae deletion strains, locus YNL250W, strain rad50, stronger effect = lower value 0.972 | S. cerevisiae deletion strains, locus YNL271C, strain bni1, stronger effect = lower value 0.984 | S. cerevisiae deletion strains, locus YNL298W, strain CLA4, stronger effect = lower value 0.992 | S. cerevisiae deletion strains, locus YNL307C, strain MCK1, stronger effect = lower value 0.979 | S. cerevisiae deletion strains, locus YNL322C, strain KRE1, stronger effect = lower value 1 | S. cerevisiae deletion strains, locus YNR052C, strain pop2, stronger effect = lower value 1 | S. cerevisiae deletion strains, locus YOL006C, strain TOP1, stronger effect = lower value 0.989 | S. cerevisiae deletion strains, locus YOL012C, strain htz1 0.785 | S. cerevisiae deletion strains, locus YOL147C, strain pex11, stronger effect = lower value 0.991 | S. cerevisiae deletion strains, locus YOR061W, strain CKA2, stronger effect = lower value 0.997 | S. cerevisiae deletion strains, locus YOR069W, strain VPS5, stronger effect = lower value 1 | S. cerevisiae deletion strains, locus YOR136W, strain idh2, stronger effect = lower value 0.983 | S. cerevisiae deletion strains, locus YOR144C, strain elg1, stronger effect = lower value 0.982 | S. cerevisiae deletion strains, locus YOR184W, strain ser1, stronger effect = lower value 0.993 | S. cerevisiae deletion strains, locus YOR231W, strain MKK1, stronger effect = lower value 1.01 | S. cerevisiae deletion strains, locus YOR316C, strain cot1, stronger effect = lower value 0.983 | S. cerevisiae deletion strains, locus YPL241C, strain CIN2, stronger effect = lower value 1.05 | S. cerevisiae deletion strains, locus YPL256C, strain CLN2, stronger effect = lower value 0.978 | S. cerevisiae deletion strains, locus YPR119W, strain clb2, stronger effect = lower value 0.986 | S. cerevisiae deletion strains, locus YPR141C, strain kar3, stronger effect = lower value 0.986 | S. cerevisiae deletion strains, locus YPR163C, strain tif3, stronger effect = lower value 0.982 | S. cerevisiae deletion strains, locus YPR167C, strain met16, stronger effect = lower value 0.988 | S. cerevisiae deletion strains, strain wtn01, stronger effect = lower value 0.971 | S. cerevisiae strains, strain wild type, stronger effect = lower value 1.03
